According to the supplement of paper PMC12350171:
Structures can show the parent of a compound that is named as a salt.

What was measured:
Assay in all cases: growth AUC normalised to DMSO control (median) (fraction of control); higher = less growth inhibition, active = hit call of the paper
Details in all cases: 20 µM;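 active = normalised median growth AUC below 0.1 of DMSO control; inactive = AUC 0.1 or higher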
P. vulgatus RND KO = system: P. vulgatus RND KO
In short: (§1)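 After two overnight anaerobic passages, strains were inoculated at OD578 0.01 into mGAM in 96-well plates containing approved-drug library compounds at 20 μM and 1% DMSO. Growth was followed by reading OD578 hourly for 24 h within an anaerobic incubator. Area under the curve, taken by the trapezoidal rule up to the start of stationary phase, was normalised to same-plate vehicle wells, and the median of three biological replicates is listed.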

P. vulgatus WT = system: P. vulgatus WT
In short: as §1

[1] = system: S. enterica typhimurium WT
In short: as §1

[2] = system: S. enterica typhimurium tolC KO
In short: as §1

Measured: growth AUC normalised to DMSO control
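Also: active when median AUC fell below 0.1.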

CN(C)CCc1c[nH]c2ccc(C[C@H]3COC(=O)N3)cc12 [Zolmitriptan]
inactive: P. vulgatus RND KO 0.971 | P. vulgatus WT 0.964 | [1] 1 | [2] 1

CCOc1ccccc1C(N)=O [Ethenzamide]
inactive: P. vulgatus RND KO 1.02 | P. vulgatus WT 1.03 | [1] 1 | [2] 1

CO/N=C(\C(=O)N[C@@H]1C(=O)N2C(C(=O)[O-])=C(C[n+]3cccc4c3CCC4)CS[C@H]12)c1csc(N)n1 [Cefpirome sulfate]
active: P. vulgatus RND KO 0.0131 | P. vulgatus WT 0.00672 | [1] 0.00453 | [2] 0.00385

O=C1[C@H]2CCCC[C@H]2C(=O)N1CCCCN1CCN(c2nsc3ccccc23)CC1 [Perospirone hydrochloride]
inactive: P. vulgatus RND KO 0.997 | P. vulgatus WT 0.986 | [1] 0.998 | [2] 0.98

C/C(=C\C(=O)OCCCCCCCCC(=O)O)C[C@@H]1OC[C@H](C[C@@H]2O[C@H]2[C@@H](C)[C@H](C)O)[C@@H](O)[C@H]1O [Mupirocin]
active: [2] 0.0105
inactive: P. vulgatus RND KO 1 | P. vulgatus WT 1.04 | [1] 0.403

O=c1[nH]c(=O)n([C@H]2C[C@H](O)[C@@H](CO)O2)cc1/C=C/Br [Brivudine]
inactive: P. vulgatus RND KO 1.02 | P. vulgatus WT 1.01 | [1] 1 | [2] 1.01

COc1ccc(C(=O)c2ccc(C)cc2)c(O)c1 [Mexenone]
inactive: P. vulgatus RND KO 0.999 | P. vulgatus WT 1 | [1] 1 | [2] 0.931

CCCCc1oc2ccc(NS(C)(=O)=O)cc2c1C(=O)c1ccc(OCCCN(CCCC)CCCC)cc1 [Dronedarone hydrochloride]
inactive: P. vulgatus RND KO 1.01 | P. vulgatus WT 1.03 | [1] 1 | [2] 1

CC(=O)Nc1ccc(C(=O)O)cc1 [Acedoben]
inactive: P. vulgatus RND KO 0.997 | P. vulgatus WT 1.01 | [1] 1 | [2] 0.997

CCc1ccc(C(=O)C(C)CN2CCCCC2)cc1 (stereo unspecified) [Eperisone Hydrochloride]
inactive: P. vulgatus RND KO 1.03 | P. vulgatus WT 1.04 | [1] 1 | [2] 0.989

CC(C)c1nc(CN(C)C(=O)N[C@H](C(=O)N[C@@H](Cc2ccccc2)C[C@H](O)[C@H](Cc2ccccc2)NC(=O)OCc2cncs2)C(C)C)cs1 [Ritonavir]
inactive: P. vulgatus RND KO 1.04 | P. vulgatus WT 1.04 | [1] 0.998 | [2] 0.97

CN(C)C(=O)COC(=O)Cc1ccc(OC(=O)c2ccc(NC(=N)N)cc2)cc1 [Camostat mesylate]
inactive: P. vulgatus RND KO 1.02 | P. vulgatus WT 1.03 | [1] 0.997 | [2] 1

CS(=O)(=O)c1ccc([C@@H](O)[C@@H](CF)NC(=O)C(Cl)Cl)cc1 [Florfenicol]
active: P. vulgatus RND KO 0.0099 | P. vulgatus WT 0.00788 | [1] 0.00248 | [2] 0.00279

COC(=O)C1=C(C)NC(C)=C(C(=O)OC2CCCN(Cc3ccccc3)C2)C1c1cccc([N+](=O)[O-])c1 (stereo unspecified) [Benidipine hydrochloride]
inactive: P. vulgatus RND KO 1.01 | P. vulgatus WT 0.968 | [1] 0.993 | [2] 0.961

COc1nc(N)nc2c1ncn2[C@@H]1O[C@H](CO)[C@@H](O)[C@@H]1O [Nelarabine]
inactive: P. vulgatus RND KO 0.98 | P. vulgatus WT 0.981 | [1] 0.997 | [2] 0.981

Cc1c(O)cccc1C(=O)N[C@@H](CSc1ccccc1)[C@H](O)CN1C[C@H]2CCCC[C@H]2C[C@H]1C(=O)NC(C)(C)C [Nelfinavir mesylate]
inactive: P. vulgatus RND KO 0.912 | P. vulgatus WT 0.954 | [1] 1 | [2] 0.962

C[C@H](Cc1cc2c(c(C(N)=O)c1)N(CCCO)CC2)NCCOc1ccccc1OCC(F)(F)F [Silodosin]
inactive: P. vulgatus RND KO 1.06 | P. vulgatus WT 1.05 | [1] 1.01 | [2] 0.961

CC(=O)Nc1cccc(O)c1 [Metacetamol]
inactive: P. vulgatus RND KO 1 | P. vulgatus WT 1.01 | [1] 1 | [2] 0.987

CC1=C(C(=O)O)N2C(=O)[C@@H](NC(=O)[C@H](N)C3=CCC=CC3)[C@H]2SC1 [Cephradine monohydrate]
inactive: P. vulgatus RND KO 1.04 | P. vulgatus WT 1.05 | [1] 0.991 | [2] 1.01

C[N+](C)(C)C[C@H](O)CC(=O)[O-] [Levocarnitine]
inactive: P. vulgatus RND KO 0.998 | P. vulgatus WT 1.04 | [1] 0.998 | [2] 1

O=P(O)(O)C(O)(Cc1cccnc1)P(=O)(O)O [Risedronic acid monohydrate]
inactive: P. vulgatus RND KO 0.976 | P. vulgatus WT 0.999 | [1] 1.01 | [2] 1

CCCCCCCCCCCCCCCCCCCCCC(=O)Nc1ccn([C@@H]2O[C@H](CO)[C@@H](O)[C@@H]2O)c(=O)n1 [Enocitabine]
inactive: P. vulgatus RND KO 1.01 | P. vulgatus WT 1.04 | [1] 1.01 | [2] 1

Cc1onc(-c2ccccc2)c1-c1ccc(S(N)(=O)=O)cc1 [Valdecoxib]
inactive: P. vulgatus RND KO 0.981 | P. vulgatus WT 0.993 | [1] 1 | [2] 0.983

C/C(=C1\CCOC(=O)S1)N(C=O)Cc1cnc(C)nc1N [Cycotiamine]
inactive: P. vulgatus RND KO 1.01 | P. vulgatus WT 1.07 | [1] 0.995 | [2] 1

CC(C)OC(=O)CCC/C=C\C[C@@H]1[C@@H](CC[C@@H](O)CCc2ccccc2)[C@H](O)C[C@@H]1O [Latanoprost]
inactive: P. vulgatus RND KO 0.958 | P. vulgatus WT 0.966 | [1] 1.01 | [2] 0.896

CSc1nc2cc(Cl)c(Oc3cccc(Cl)c3Cl)cc2[nH]1 [Triclabendazole]
inactive: P. vulgatus WT 0.129 | [1] 0.991
active: P. vulgatus RND KO 0.0625 | [2] 0.0431

CS(=O)(=O)CCNCc1ccc(-c2ccc3ncnc(Nc4ccc(OCc5cccc(F)c5)c(Cl)c4)c3c2)o1 [Lapatinib]
inactive: P. vulgatus RND KO 1.03 | P. vulgatus WT 1.03 | [1] 1 | [2] 0.99

C=C1CC[C@H](O)C/C1=C/C=C1\CCC[C@]2(C)[C@@H]([C@H](C)CCCC(C)C)CC[C@@H]12 [Cholecalciferol]
inactive: P. vulgatus RND KO 1.05 | P. vulgatus WT 1.07 | [1] 0.999 | [2] 0.982

CC(=O)Oc1ccccc1C(=O)Nc1ncc([N+](=O)[O-])s1 [Nitazoxanide]
inactive: [1] 0.922 | [2] 0.414
active: P. vulgatus RND KO 0.0128 | P. vulgatus WT 0.0145

C[C@H](NCc1ccc(OCc2cccc(F)c2)cc1)C(N)=O [Safinamide]
inactive: P. vulgatus RND KO 1.02 | P. vulgatus WT 1.01 | [1] 0.986 | [2] 1

COc1ccc(CN2CCN(C(c3ccc(F)cc3)c3ccc(F)cc3)CC2)c(OC)c1OC [Lomerizine dihydrochloride]
inactive: P. vulgatus RND KO 0.997 | P. vulgatus WT 0.986 | [1] 1.01 | [2] 0.978

Oc1ccc(C2CNCCc3c2cc(O)c(O)c3Cl)cc1 (stereo unspecified) [Fenoldopam]
inactive: P. vulgatus RND KO 0.995 | P. vulgatus WT 0.992 | [1] 0.985 | [2] 0.978

CC(C)C[C@H](NC(=O)[C@@H](O)[C@H](N)Cc1ccccc1)C(=O)O [Ubenimex]
inactive: P. vulgatus RND KO 0.448 | P. vulgatus WT 0.535 | [1] 1 | [2] 0.992

O=P(O)(O)C(O)(Cn1ccnc1)P(=O)(O)O [Zoledronic acid hydrate]
inactive: P. vulgatus RND KO 0.972 | P. vulgatus WT 0.988 | [1] 1.01 | [2] 0.994

CC(C)c1nc(N(C)S(C)(=O)=O)nc(-c2ccc(F)cc2)c1/C=C/[C@@H](O)C[C@@H](O)CC(=O)O [Rosuvastatin]
inactive: P. vulgatus RND KO 1.01 | P. vulgatus WT 1.03 | [1] 1.01 | [2] 1.01

CN1CCN(c2c(F)cc3c(=O)c(C(=O)O)cn4c3c2OCN4C)CC1 [Marbofloxacin]
active: P. vulgatus RND KO 0.0125 | P. vulgatus WT 0.0111 | [1] 0.00445 | [2] 0.00216

CCOc1cc(N)c(Cl)cc1C(=O)NCC1CN(Cc2ccc(F)cc2)CCO1 (stereo unspecified) [Mosapride]
inactive: P. vulgatus RND KO 0.938 | P. vulgatus WT 0.981 | [1] 0.988 | [2] 0.722

CC(C)(C)c1ccc(C(=O)CCCN2CCC(OC(c3ccccc3)c3ccccc3)CC2)cc1 [Ebastine]
inactive: P. vulgatus RND KO 0.999 | P. vulgatus WT 1.01 | [1] 1.01 | [2] 0.97

C[C@@H](O)[C@H]1C(=O)N2C(C(=O)O)=C(S[C@@H]3CN[C@H](CNS(N)(=O)=O)C3)[C@H](C)[C@H]12 [Doripenem monohydrate]
active: P. vulgatus RND KO 0.00779 | P. vulgatus WT 0.00747 | [1] 0.00575 | [2] 0.00595

COc1cc(NS(=O)(=O)c2ccc(N)cc2)ncn1 [Sulfamonomethoxine]
inactive: P. vulgatus RND KO 1.02 | P. vulgatus WT 0.976 | [1] 0.955 | [2] 0.974

CC(C)(CO)[C@@H](O)C(=O)NCCC(=O)NCCSSCCNC(=O)CCNC(=O)[C@H](O)C(C)(C)CO [D-Pantethine]
inactive: P. vulgatus RND KO 1.01 | P. vulgatus WT 1.01 | [1] 1 | [2] 1

O=C(O)c1ccccc1Nc1cc(Cl)ccc1C(=O)O [Lobenzarit disodium]
inactive: P. vulgatus RND KO 0.992 | P. vulgatus WT 1.02 | [1] 1.02 | [2] 0.959

CCCCCOC(=O)Nc1nc(=O)n([C@@H]2O[C@H](C)[C@@H](O)[C@H]2O)cc1F [Capecitabine]
inactive: P. vulgatus RND KO 0.987 | P. vulgatus WT 0.998 | [1] 0.982 | [2] 0.994

CCCCOC(=O)c1ccccc1Nc1cccc(C(F)(F)F)c1 [Ufenamate]
inactive: P. vulgatus RND KO 1.02 | P. vulgatus WT 0.978 | [1] 0.998 | [2] 0.992
